Measured values: PubChem BioAssay (NCI)
Compounds without any hit were thinned out: in the full panel of roughly 79,000, 15% have a hit. Calls of active or inactive are those of the source. Cut-off read from the data, not from the text of the source: active = growth inhibition above about 70%; inactive = the rest.

Assay: NCI Yeast Anticancer Drug Screen. Data for the mlh1 rad18 strain (AID 175)
Conditions: S. cerevisiae mlh1 rad18 strain growth inhibition; at 50.0 µM (retest, dose inferred, filed as 5.0); hits give high values
How it was run: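 Genetically defined yeast (DNA repair-deficient) exposed to compounds; growth inhibition determined relative to vehicle.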

Row | Compound | growth inhibition
1 | O=Nc1c(O)ccc2ccccc12.[Fe].[Na+] | 97% (active)
2 | CC(C)Cc1ncc(CC(C)C)n(O)c1=O | 98% (active)
3 | COc1ccc2c(c1)CCc1c-2ccc(C)c1CCC(=O)O | 100% (active)
4 | COc1ccc(/C=C(\C#N)c2ccccc2)cc1OC | 64% (inactive)
5 | CCC(=O)OCC(=O)c1ccc(-c2ccccc2)cc1 | 1% (inactive)
6 | C=C1CC(c2ccc(OCCCN3C(=O)c4ccccc4C3=O)c(OC)c2)OC1=O (stereo not given) | 97% (active)
7 | N[C@H](C(=O)O)[C@@H]1CC(Cl)=NO1 | 97% (active)
8 | Cc1ccc2c(c1)[n+]([O-])c(N)c(C#N)[n+]2[O-] | 96% (active)
9 | Cc1cc(O)c2c(c1)C(=O)c1c(c(O)cc(O)c1-c1c(O)cc(O)c3c1C(=O)c1cc(C)cc(O)c1C3=O)C2=O | 80% (active)
10 | CC(=O)c1csc2c1C(=O)c1scc(C(C)=O)c1C2=O | 49% (inactive)
11 | CCC(CCCN(CC)CCc1ccccc1)OC(=O)c1cc(OC)c(OC)c(OC)c1 (stereo not given) | 10% (inactive)
12 | COC(CCC[N+](C)(C)C)CC[N+](C)(C)C (stereo not given) | 81% (active)
13 | CCC(=O)c1ccc2ccc3ccccc3c2c1 | 64% (inactive)
14 | CN(C)c1nc(N(C)C)oc(=[N+](C)C)n1 | -13% (inactive)
15 | COc1ccc(Cc2ccc(N)cc2)cc1 | 86% (active)
16 | CN(C)CC(CN(C)C)C(=O)c1ccc(Oc2ccccc2)cc1 | 99% (active)
17 | C1C2OC2C2C1C1CC2C2OC12 (stereo not given) | -1% (inactive)
18 | Nc1ccc2c(c1)[nH]c(=O)c1cccc(Cl)c12 | 95% (active)
19 | COc1cccc(C2c3cc4c(cc3OC(Nc3ccccc3)C2C)OCO4)c1O (stereo not given) | 97% (active)
20 | Cc1cc(SC#N)cc(C)c1O | 81% (active)

Row | Compound | growth inhibition
21 | CCN(CC)CCCNc1ncc(C)c2c1c1ccc3c(O)cccc3c1n2C | 34% (inactive)
22 | O=C1c2ccccc2C(O)(C#Cc2ccccc2)c2cnccc21 (stereo not given) | 96% (active)
23 | CC(=O)Nc1nnc(C)s1 | -3% (inactive)
24 | CC1CN(CC(O)c2ccc(Br)cc2)CC(C)O1 (stereo not given) | 61% (inactive)
25 | O=C(C=P(c1ccccc1)(c1ccccc1)c1ccccc1)CC(=S)CC(=O)C=P(c1ccccc1)(c1ccccc1)c1ccccc1 | 77% (active)
26 | CN(C)CCC(/C=C/c1ccccc1)=N\Nc1ccc(Cl)cc1Cl | 91% (active)
27 | Oc1c(Cl)cc(Br)cc1Cl | 97% (active)
28 | Cc1ccc2c(ccc(CC(=S)[S-])[n+]2C)c1 | 41% (inactive)
29 | Cc1ccc2c(c1)C(=O)N(CC[P+](c1ccccc1)(c1ccccc1)c1ccccc1)C2=O | 82% (active)
30 | Nc1ncnc2c1c(-c1ccccc1)cn2-c1ccc(Cl)cc1 | 23% (inactive)
31 | Nc1nnc(-c2cc([N+](=O)[O-])cc([N+](=O)[O-])c2)o1 | 3% (inactive)
32 | COc1cc2c(cc1OC)C(Cl)C(c1ccc(F)cc1)=C2Cl (stereo not given) | -1% (inactive)
33 | COc1ccc(C2Oc3c(cccc3OC)C=C2[N+](=O)[O-])cc1 (stereo not given) | 98% (active)
34 | O=C(O)c1cc2cc3ccccc3cc2cc1O | 27% (inactive)
35 | Oc1ccc2ccc3ccccc3c2c1 | 99% (active)
36 | COC(=O)c1ccc(OC)cc1 | -3% (inactive)
37 | Clc1ccc2c(NCCCCCCNc3ccnc4cc(Cl)ccc34)ccnc2c1 | 97% (active)
38 | COc1ccc(C2C3=C(CCC(CN(C)C)C3=O)OC3=C2C(=O)C(CN(C)C)CC3)cc1 (stereo not given) | -7% (inactive)
39 | CC(C)CC(NC(=O)COc1c(Cl)cc(Cl)c(Cl)c1Cl)C(=O)O (stereo not given) | 12% (inactive)
40 | Cc1nc2c(=O)[nH]c3ccc(Cl)cc3c2o1 | 89% (active)
